# Several values for one entry are separate records, joined by “and”; a condition that tells them apart may be missing. Identical values can stand only once. Records with an inconclusive call do not appear. Entries that show only a call come without a potency. A number with no mark means an inactive call. Activity calls are given as the source filed them. Unless noted, calls come from the whole dose curve; as a rule, active = well fitted curve in the direction sought with a large enough effect; inconclusive = small, poorly fitted or top-dose-only effect, or another doubt; inactive = no such curve, though single readings can be large; an effect the other way counts as inactive or inconclusive.
# Key:
# [1] = Counterscreen for APE1 Inhibitors: Fluorescent Dye Displacement Validation Assay (AID 1707)
# How it was run: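 ThO 250 nM + dsDNA 50 nM (THF abasic site, 5'-TAMRA), Tris-HCl pH7.5/50mM NaCl/2 mM MgCl2/0.01% Tween-20; compounds pin-transferred; ex 480/em 540 nm endpoint. Neutral = no compound; no-DNA ThO wells = negative control.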
# [2] = target: Endonuclease 4 (Escherichia coli (strain K12)) (UniProt P0A6C1); assay: Counterscreen for APE1 Inhibitors: qHTS Validation Assay for Inhibitors of Endonuclease IV (AID 1708)
# How it was run: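 Cleavage of a quenched abasic-site DNA duplex (50 nM, 5'-TAMRA, 3'-BHQ-2) by 2 nM enzyme is followed as fluorescence increase. Compounds are preincubated with enzyme 15 min at room temperature before substrate addition.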
# [3] = target: RecQ-like DNA helicase BLM (Homo sapiens) (UniProt P54132); assay: qHTS Validation Assay for Inhibitors of Bloom's syndrome helicase (BLM) (AID 2364)
# RecQ-like DNA helicase BLM (Homo sapiens), sequence (P54132 whole entry, looked up): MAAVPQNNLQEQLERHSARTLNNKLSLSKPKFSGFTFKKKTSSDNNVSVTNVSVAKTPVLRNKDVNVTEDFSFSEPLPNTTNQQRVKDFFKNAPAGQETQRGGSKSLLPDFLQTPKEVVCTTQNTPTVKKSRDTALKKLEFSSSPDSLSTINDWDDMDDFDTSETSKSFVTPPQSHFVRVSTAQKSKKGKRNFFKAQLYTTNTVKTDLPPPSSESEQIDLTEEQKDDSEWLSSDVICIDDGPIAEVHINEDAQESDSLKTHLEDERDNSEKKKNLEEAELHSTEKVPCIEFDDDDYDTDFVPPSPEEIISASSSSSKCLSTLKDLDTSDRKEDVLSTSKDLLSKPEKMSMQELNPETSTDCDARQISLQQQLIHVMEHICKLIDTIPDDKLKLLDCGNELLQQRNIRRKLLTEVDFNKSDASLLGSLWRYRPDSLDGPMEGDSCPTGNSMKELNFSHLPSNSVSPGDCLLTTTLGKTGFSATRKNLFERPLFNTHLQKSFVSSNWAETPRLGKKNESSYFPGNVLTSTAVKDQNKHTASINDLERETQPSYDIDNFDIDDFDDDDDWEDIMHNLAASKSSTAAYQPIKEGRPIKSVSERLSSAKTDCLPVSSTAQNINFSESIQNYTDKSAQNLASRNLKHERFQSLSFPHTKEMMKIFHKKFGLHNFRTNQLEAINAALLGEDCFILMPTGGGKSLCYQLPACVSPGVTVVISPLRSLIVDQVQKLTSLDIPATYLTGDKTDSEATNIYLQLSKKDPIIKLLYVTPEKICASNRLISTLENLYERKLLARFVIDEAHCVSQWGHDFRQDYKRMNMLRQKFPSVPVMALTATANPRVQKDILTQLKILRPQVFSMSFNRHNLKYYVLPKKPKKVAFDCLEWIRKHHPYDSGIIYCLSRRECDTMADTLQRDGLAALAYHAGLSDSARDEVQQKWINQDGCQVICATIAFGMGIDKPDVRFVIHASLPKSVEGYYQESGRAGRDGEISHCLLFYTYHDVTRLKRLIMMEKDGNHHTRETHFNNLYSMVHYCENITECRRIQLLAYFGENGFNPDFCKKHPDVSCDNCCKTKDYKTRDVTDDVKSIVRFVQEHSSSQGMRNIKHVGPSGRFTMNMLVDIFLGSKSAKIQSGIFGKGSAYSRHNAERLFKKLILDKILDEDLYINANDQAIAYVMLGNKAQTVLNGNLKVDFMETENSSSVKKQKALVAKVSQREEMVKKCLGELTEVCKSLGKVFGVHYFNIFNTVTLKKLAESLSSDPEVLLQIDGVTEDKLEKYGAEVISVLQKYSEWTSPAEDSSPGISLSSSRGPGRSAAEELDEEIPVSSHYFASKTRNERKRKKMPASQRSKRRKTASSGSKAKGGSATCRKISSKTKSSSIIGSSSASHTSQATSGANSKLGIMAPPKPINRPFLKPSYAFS
# How it was run: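 50 nM BLM preincubated 15 min at room temperature with compound in pH 8.0 Tris buffer containing 2.5 ug/ml poly(dI-dC); started with 200 nM TAMRA/BHQ-2 forked duplex and 2 mM ATP (final). Unwinding read as TAMRA fluorescence increase, two reads 2 h apart.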
# [4] = Quantitative high throughput screen for delayed death inhibitors of the malarial parasite plastid, 48 hour incubation (AID 488752); note: nearly all actives have a fitted effect of over 65% in size; note: potency is the fitted concentration of half-maximal effect
# How it was run: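 Erythrocytes infected with P. falciparum carrying an integrated firefly luciferase reporter (2% hematocrit, 0.1% parasitemia final) were exposed to compounds in RPMI 1640/0.5% Albumax for 48 h at 37 C, 5% CO2. Growth inhibition was scored as reduced luminescence.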
# [5] = Validation screen for small molecules that induce DNA re-replication in SW480 colon adenocarcinoma cells (AID 504364)
# How it was run: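 SW480 cells seeded at 250 per well were exposed to compound or DMSO for 48 hr at 37 C, 5% CO2, then stained with Hoechst for 40 min. DNA content per nucleus was imaged (405 nm ex, 500-530 nm em).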
# [6] = target: Cytochrome P450 2C19 (Homo sapiens) (UniProt P33261); assay: qHTS Assay for Inhibitors and Substrates of Cytochrome P450 2C19 (AID 899); note: nearly all actives have a fitted effect of over 60% in size; note: potency is the fitted concentration of half-maximal effect
# Cytochrome P450 2C19 (Homo sapiens), sequence (P33261 whole entry, looked up): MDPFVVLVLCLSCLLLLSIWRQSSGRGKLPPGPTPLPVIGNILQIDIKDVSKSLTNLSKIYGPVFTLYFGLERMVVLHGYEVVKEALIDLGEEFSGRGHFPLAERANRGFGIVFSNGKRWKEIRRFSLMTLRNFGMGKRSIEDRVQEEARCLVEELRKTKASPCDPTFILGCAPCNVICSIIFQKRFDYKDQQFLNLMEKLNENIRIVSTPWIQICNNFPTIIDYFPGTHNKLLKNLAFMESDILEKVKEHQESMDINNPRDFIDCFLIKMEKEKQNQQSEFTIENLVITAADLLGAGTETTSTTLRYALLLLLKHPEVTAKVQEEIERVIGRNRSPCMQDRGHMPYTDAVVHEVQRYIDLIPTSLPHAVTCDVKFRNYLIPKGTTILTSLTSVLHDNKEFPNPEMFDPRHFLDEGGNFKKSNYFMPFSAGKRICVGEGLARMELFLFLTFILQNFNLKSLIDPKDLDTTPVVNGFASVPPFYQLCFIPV
# How it was run: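 Signal comes from luciferase acting on luciferin released by CYP2C19-mediated hydroxylation of Luciferin-H EGE, 10uM (KM). Assay mix: 5nM enzyme, 50mM KPO4; 60 min at 37C with NADPH regeneration. Data normalized against 57uM ketoconazole.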
# [7] = target: Rap guanine nucleotide exchange factor 3 (Homo sapiens) (UniProt O95398); assay: Confirmatory qHTS for antagonist of cAMP-regulated guanine nucleotide exchange factor 3 (EPAC1) (AID 1645880); note: nearly all actives have a fitted effect of over 55% in size
# Rap guanine nucleotide exchange factor 3 (Homo sapiens), sequence (O95398 whole entry, looked up): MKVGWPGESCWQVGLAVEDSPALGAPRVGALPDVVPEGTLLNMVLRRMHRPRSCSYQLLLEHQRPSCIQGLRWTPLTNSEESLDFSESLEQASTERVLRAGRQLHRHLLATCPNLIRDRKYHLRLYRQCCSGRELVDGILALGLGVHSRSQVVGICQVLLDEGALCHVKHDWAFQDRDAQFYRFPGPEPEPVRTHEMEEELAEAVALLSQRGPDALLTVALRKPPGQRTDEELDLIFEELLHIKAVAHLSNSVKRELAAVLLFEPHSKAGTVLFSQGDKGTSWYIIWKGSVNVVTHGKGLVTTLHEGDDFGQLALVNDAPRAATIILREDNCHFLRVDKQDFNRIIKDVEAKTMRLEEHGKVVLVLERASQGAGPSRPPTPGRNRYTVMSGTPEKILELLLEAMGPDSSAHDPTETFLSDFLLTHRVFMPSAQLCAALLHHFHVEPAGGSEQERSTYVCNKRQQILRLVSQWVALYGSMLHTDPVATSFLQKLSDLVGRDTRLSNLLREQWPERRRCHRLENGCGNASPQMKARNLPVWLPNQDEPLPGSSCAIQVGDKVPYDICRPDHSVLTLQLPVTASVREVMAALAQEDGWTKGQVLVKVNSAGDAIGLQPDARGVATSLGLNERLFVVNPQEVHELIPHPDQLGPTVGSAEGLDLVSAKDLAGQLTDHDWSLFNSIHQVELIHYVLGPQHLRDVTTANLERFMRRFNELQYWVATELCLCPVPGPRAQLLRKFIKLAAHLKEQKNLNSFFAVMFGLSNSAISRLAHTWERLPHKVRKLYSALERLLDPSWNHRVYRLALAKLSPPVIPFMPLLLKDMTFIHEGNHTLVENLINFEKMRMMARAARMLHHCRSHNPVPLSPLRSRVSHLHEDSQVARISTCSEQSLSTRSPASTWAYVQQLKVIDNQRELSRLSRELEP
# How it was run: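 Nucleotide exchange uses 100 nM EPAC1, 250 nM RAP1B-BODIPY-GDP and 50 uM GDP, with compounds in a concentration-titration series. After 5 min at room temperature, fluorescence (480 nm ex/540 nm em) is read every 5 min for 30 min. Data are normalized to control ATA and DMSO.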
# [8] = target: Rap guanine nucleotide exchange factor 3 (Homo sapiens) (UniProt O95398); assay: Confirmatory qHTS for agonist of cAMP-regulated guanine nucleotide exchange factor 3 (EPAC1) (AID 1645881); note: nearly all actives have a fitted effect of over 75% in size; note: potency is the fitted concentration of half-maximal effect;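 for activation: EPAC1 catalysed release of BODIPY-GDP from Rap1B seen as fluorescence loss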
# [9] = target: Rap guanine nucleotide exchange factor 4 (Homo sapiens) (UniProt Q8WZA2); assay: Confirmatory qHTS for antagonist of cAMP-regulated guanine nucleotide exchange factor 4 (EPAC2) (AID 1645885); note: nearly all actives have a fitted effect of over 25% in size; note: potency is the fitted concentration of half-maximal effect
# Rap guanine nucleotide exchange factor 4 (Homo sapiens), sequence (Q8WZA2 whole entry, looked up): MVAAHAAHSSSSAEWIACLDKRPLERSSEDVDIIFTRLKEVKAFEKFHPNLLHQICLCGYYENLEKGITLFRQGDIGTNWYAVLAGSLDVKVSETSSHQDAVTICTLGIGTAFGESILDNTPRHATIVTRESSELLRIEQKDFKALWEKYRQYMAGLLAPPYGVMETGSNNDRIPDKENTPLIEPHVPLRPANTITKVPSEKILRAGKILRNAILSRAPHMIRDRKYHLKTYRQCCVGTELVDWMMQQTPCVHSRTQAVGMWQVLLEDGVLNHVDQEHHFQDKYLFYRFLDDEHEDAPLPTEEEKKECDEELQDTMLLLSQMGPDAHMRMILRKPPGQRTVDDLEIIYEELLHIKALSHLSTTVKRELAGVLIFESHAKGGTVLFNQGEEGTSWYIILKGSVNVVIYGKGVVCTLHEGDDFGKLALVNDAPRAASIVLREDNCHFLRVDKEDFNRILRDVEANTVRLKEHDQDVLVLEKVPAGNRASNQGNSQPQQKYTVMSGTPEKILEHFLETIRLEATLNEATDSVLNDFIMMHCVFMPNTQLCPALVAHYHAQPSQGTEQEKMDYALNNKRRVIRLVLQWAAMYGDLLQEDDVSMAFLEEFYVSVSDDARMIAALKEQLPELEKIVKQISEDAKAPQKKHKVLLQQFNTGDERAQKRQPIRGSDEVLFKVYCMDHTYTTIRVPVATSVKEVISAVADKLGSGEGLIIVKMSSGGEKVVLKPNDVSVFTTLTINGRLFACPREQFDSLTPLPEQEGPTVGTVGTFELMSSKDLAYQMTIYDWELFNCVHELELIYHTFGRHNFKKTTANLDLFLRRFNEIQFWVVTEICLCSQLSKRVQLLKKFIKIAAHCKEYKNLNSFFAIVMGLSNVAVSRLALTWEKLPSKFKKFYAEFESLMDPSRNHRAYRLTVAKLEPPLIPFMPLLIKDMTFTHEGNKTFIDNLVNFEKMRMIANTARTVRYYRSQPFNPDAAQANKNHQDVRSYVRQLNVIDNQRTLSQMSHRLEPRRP
# [10] = target: Rap guanine nucleotide exchange factor 4 (Homo sapiens) (UniProt Q8WZA2); assay: Confirmatory qHTS for agonist of cAMP-regulated guanine nucleotide exchange factor 4 (EPAC2) (AID 1645884);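 note: nucleotide exchange releases bodipy-GDP from Rap1 and this lowers its fluorescence; nearly all actives have a fitted effect of over 65% in size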
# [11] = Validation screen for inhibitors of Lassa infection (AID 463096; calls by dose curve)
# [12] = target: Estrogen receptor (Homo sapiens) (UniProt P03372); assay: qHTS assay for small molecule agonists of estrogen receptor alpha signaling (AID 588514; calls by dose curve; note: nearly all actives have a fitted effect of over 70% in size; note: potency is the fitted concentration of half-maximal effect)
# Estrogen receptor (Homo sapiens), sequence (P03372 whole entry, looked up): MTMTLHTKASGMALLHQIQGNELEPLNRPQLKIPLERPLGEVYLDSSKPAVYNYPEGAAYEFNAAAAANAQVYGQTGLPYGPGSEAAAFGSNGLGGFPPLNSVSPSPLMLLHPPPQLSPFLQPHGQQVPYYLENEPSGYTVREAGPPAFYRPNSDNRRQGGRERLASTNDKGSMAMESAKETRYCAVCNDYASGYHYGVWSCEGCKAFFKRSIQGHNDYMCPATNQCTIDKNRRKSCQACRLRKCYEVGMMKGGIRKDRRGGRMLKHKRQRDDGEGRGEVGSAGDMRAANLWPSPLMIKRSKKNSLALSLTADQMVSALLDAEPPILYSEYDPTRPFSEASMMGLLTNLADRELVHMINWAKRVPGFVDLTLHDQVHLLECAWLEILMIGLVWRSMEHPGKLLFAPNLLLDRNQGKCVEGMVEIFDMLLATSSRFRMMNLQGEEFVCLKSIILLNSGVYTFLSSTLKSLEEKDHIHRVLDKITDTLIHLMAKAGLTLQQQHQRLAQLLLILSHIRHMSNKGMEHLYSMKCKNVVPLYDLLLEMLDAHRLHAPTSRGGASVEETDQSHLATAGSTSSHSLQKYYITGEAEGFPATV
# How it was run: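 ER-alpha-UAS-bla GripTite HEK 293 cells in medium with 2% charcoal/dextran-treated FBS were treated with compound titrations at 37 C for 18 hrs; beta-lactamase reporter read by CCF4 fluorescence after 2 hrs at RT.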
# [13] = target: Bile acid receptor (Homo sapiens) (UniProt Q96RI1); assay: qHTS assay for small molecule agonists of farnesoid X receptor signaling (AID 588527; calls by dose curve); conditions: HEK293T FXR-UAS-bla, beta-lactamase ratio, 16 h; active compounds read high
# How it was run: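 Quantitative HTS used FXR-UAS-bla HEK293T cells with 16 h compound incubation at 37 C. EC50 values came from concentration-response curves normalized to chenodeoxycholic acid.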
# [14] = qHTS assay to identify small molecules that stimulate interleukin-8 (IL-8) secretion (AID 651758; active = well fitted activation curve with a large enough effect in the signal ratio; the % refers to the signal ratio; note: potency is the fitted concentration of half-maximal effect)
# How it was run: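 THP-1 cells (2000/well) exposed to compound 16 h at 37 C; secreted IL-8 then detected by HTRF with cryptate- and XL665-labelled anti-IL-8 antibody pair after 1-3 h at room temperature.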
# [15] = Cell Viability - LYMP2-001 (AID 921);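 note: cells exposed to compound for 24 h at 37 °C; nearly all actives have a fitted effect of over 70% in size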
# How it was run: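 A lymphoblastoid cell line of human origin was treated with library compounds across a concentration series for 24 hours, and viable cell number was estimated from ATP-driven luciferase light output. Hill modeling gave AC50.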
# [16] = MultiTox-Fluor Cytotoxicity Assay - LYMP1-001 - Live Cells (AID 947); note: potency is the fitted concentration of half-maximal effect
# [17] = Cell Viability - LYMP2-003 (AID 965);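 note: cells exposed to compounds for 24 h before reading; nearly all actives have a fitted effect of over 50% in size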; note: potency is the fitted concentration of half-maximal effect
# How it was run: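 qHTS, human lymphoblastoid line, 2500 cells/well, complete medium. 24 h drug, 37 C. ATP-based luminescent readout; Hill-fit AC50.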
# [18] = target: Peroxisome proliferator-activated receptor gamma (Homo sapiens) (UniProt P37231); assay: qHTS assay for small molecule antagonists of peroxisome proliferator-activated receptor gamma signaling (AID 588537; active = well fitted inhibition curve with a large enough effect in the signal ratio, with a control signal flat, not every such curve was filed as active; the % refers to the signal ratio;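 note: reporter cells co-stimulated with 50 nM rosiglitazone agonist during compound treatment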)
# Peroxisome proliferator-activated receptor gamma (Homo sapiens), sequence (P37231 whole entry, looked up): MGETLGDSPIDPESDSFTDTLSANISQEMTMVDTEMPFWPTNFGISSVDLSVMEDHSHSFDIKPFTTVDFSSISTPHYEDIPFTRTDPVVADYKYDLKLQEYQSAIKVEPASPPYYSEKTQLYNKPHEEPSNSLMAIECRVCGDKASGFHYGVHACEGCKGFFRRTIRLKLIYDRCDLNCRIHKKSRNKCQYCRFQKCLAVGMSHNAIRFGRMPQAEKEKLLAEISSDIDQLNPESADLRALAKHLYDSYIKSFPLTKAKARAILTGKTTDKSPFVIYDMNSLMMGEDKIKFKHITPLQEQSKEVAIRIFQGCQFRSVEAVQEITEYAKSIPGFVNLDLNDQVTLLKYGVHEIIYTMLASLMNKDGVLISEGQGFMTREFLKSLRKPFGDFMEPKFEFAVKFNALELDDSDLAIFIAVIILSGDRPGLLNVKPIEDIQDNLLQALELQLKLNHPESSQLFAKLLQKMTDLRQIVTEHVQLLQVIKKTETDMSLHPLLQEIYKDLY
# How it was run: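 Step one: plate 3000 HEK293 UAS-bla cells per well in medium with 1% stripped serum and hold 6-6.5 h at 37 C. Step two: add compound and 50 nM agonist for 16 h. Step three: CCF4 loading, fluorescence read.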
# [19] = qHTS assay for small molecule disruptors of the mitochondrial membrane potential - 5 hr assay (AID 651755; calls by dose curve; note: nearly all actives have a fitted effect of over 40% in size)
# How it was run: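 HepG2 cells (2,000/well), attached overnight, exposed to compound 5 hr at 37C, then Mito-MPS dye 30 min. Fluorescence read for monomers (490/535 nm) and aggregates (540/590 nm).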
# [20] = Cell Viability - SH-SY5Y (AID 544); conditions: SH-SY5Y neuroblastoma cell viability; viability change, negative = cytotoxic: at 92.2 µM (top of the series); note: nearly all actives have a fitted effect of over 55% in size
# How it was run: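 Human neuroblastoma SH-SY5Y cells (1500/well) in complete medium were exposed to compounds for 40 hr at 37 °C; intracellular ATP was then quantified by CellTiter-Glo luminescence after 20 min at room temperature. AC50 came from Hill-equation concentration-response fits.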
compound,measurement,setting,value
C=CCN1CCc2cccc3c2C1Cc1ccc(O)c(O)c1-3 (stereo unspecified),outcome,[1],inactive
same,Potency,[2],inactive
same,outcome,[3],inactive
same,Potency,[4],10400 nM (active)
same,outcome,[5],inactive
O=C(c1ccco1)N1CCC[C@@]2(CCN(Cc3ccncc3)C2)C1,Potency,[6],2510 nM (active)
Cc1ccccc1-c1cncnc1NCCc1cnc[nH]1,Potency,[6],50.1 nM (active)
CC1=NCCc2c1[nH]c1cc(O)ccc21,Potency,[6],inactive
same,Potency,[7],inactive
same,Potency,[8],63 µM (active) and 28.1 µM (active) and 48.4 µM (active)
same,Potency,[9],inactive
CC(=O)OC1CC2C(C)(C)C(=O)C=C[C@]2(C)C2CC[C@]3(C)C(=CC(=O)OC3c3ccoc3)[C@]12C (stereo partly specified),Potency,[7],inactive
same,Potency,[8],inactive
same,Potency,[10],inactive
O=C(OC1CCN(CCCl)CC1)C(c1ccccc1)c1ccccc1,outcome,[1],inactive
same,Potency,[11],inactive
same,outcome,[5],inactive
same,Potency,[7],inactive
same,Potency,[8],inactive
same,activation,[10],"6.37% [at 17.1 µM, percent relative to cAMP agonist control]"
same,"activity change, negative = inhibition",[9],-6.11% [at 12.7 µM]
COc1cc2c(cc1-c1cc3cc4ccoc4cc3oc1=O)OCO2,Potency,[8],inactive
same,Potency,[10],inactive
same,Potency,[9],987 nM (active)
N#Cc1cccc(NC(=O)N2CC[C@@]3(CCCN(C(=O)Oc4ccccc4)C3)C2)c1,Potency,[6],inactive
O=C1c2ccccc2-c2cccc3cccc1c23,Potency,[7],inactive
same,Potency,[8],inactive
same,Potency,[10],inactive
same,Potency,[9],inactive
CCc1c(C(=O)OC)ncc2[nH]c3cc(OC)c(OC)cc3c12,Potency,[11],inactive
same,Potency,[4],inactive
same,outcome,[5],inactive
CCCN1CCc2cccc3c2C1Cc1ccc(O)c(O)c1-3 (stereo unspecified),outcome,[1],inactive
same,Potency,[2],inactive
same,outcome,[3],inactive
same,Potency,[11],inactive
same,Potency,[4],1850 nM (active)
same,outcome,[5],inactive
CC(C)[C@@]1(NC(=O)[C@@H]2C[C@@H]3c4cccc5[nH]cc(c45)C[C@H]3N(C)C2)O[C@@]2(O)C3CCCN3C(=O)[C@H](Cc3ccccc3)N2C1=O (stereo partly specified),outcome,[1],inactive
same,Potency,[2],inactive
same,Potency,[4],1650 nM (active)
C[C@]12CC[C@H](O)CC1=CCC1C2CC[C@]2(C)C(=O)CC[C@@H]12 (stereo partly specified),outcome,[1],inactive
same,Potency,[2],inactive
same,outcome,[3],inactive
same,Potency,[11],inactive
same,Potency,[4],inactive
same,outcome,[5],inactive
CCCN1CCc2cc(O)cc3c2C1Cc1ccc(O)c(O)c1-3 (stereo unspecified),Potency,[2],inactive
same,outcome,[3],inactive
same,Potency,[11],inactive
same,Potency,[4],8280 nM (active)
O=C1C=CC(=O)c2c(O)cccc21,Potency,[8],inactive
same,Potency,[10],inactive
same,Potency,[9],inactive
COc1ccc2c(c1O)-c1c(OC)c(OC)cc3c1[C@H](C2)N(C)CC3,Potency,[6],inactive
O=S1OCC2C(CO1)C1(Cl)C(Cl)=C(Cl)C2(Cl)C1(Cl)Cl (stereo unspecified),Potency,[12],1410 nM (active)
same,activation,[13],2.02%
same,Potency,[14],66800 nM (active)
COC(=O)NC(=S)Nc1ccccc1NC(=S)NC(=O)OC,Potency,[15],inactive
same,Potency,[16],inactive
same,Potency,[17],inactive
same,Potency,[12],inactive
same,activation,[13],1.1% and -0.86%
same,Potency,[18],inactive
same,Potency,[19],inactive
C/C=C/c1ccc2c(c1)OCO2,Potency,[20],inactive
same,Potency,[15],inactive
same,Potency,[17],inactive
ClC1=C(Cl)C2(Cl)C3C4CC(C5OC45)C3C1(Cl)C2(Cl)Cl (stereo unspecified),Potency,[20],inactive
same,Potency,[16],15800 nM (active)
same,Potency,[17],25100 nM (active)
same,Potency,[19],inactive
ClC(Cl)=C(c1ccc(Cl)cc1)c1ccc(Cl)cc1,Potency,[20],inactive
same,Potency,[15],inactive
same,Potency,[16],inactive
same,Potency,[17],inactive
same,Potency,[12],inactive
same,Potency,[18],inactive
same,Potency,[19],inactive
same,Potency,[14],inactive
C=CCc1ccc(OC)cc1,Potency,[20],inactive
same,Potency,[15],inactive
same,Potency,[16],inactive
same,Potency,[17],inactive
same,Potency,[18],inactive
CCc1cccc(CC)c1N(COC)C(=O)CCl,activation,[13],-2.1%
same,Potency,[19],inactive
CCOCN(C(=O)CCl)c1c(C)cccc1CC,Potency,[16],inactive
same,Potency,[19],inactive
same,Potency,[14],inactive
CCNc1nc(Cl)nc(NC(C)C)n1,Potency,[20],inactive
same,Potency,[17],inactive
same,Potency,[12],inactive
same,Potency,[18],inactive
same,Potency,[14],inactive
COP(=S)(OC)Oc1ccc([N+](=O)[O-])cc1,Potency,[20],inactive
same,Potency,[15],inactive
same,Potency,[12],inactive
same,activation,[13],0.0258% and 2.38%
same,Potency,[18],inactive
same,Potency,[19],inactive

# Reference: PubChem BioAssay (NCATS)
